Measured values from ChEMBL document CHEMBL1157539, “Thousands of chemical starting points for antimalarial lead identification” (Nature, 2010).

Experiments:
Assay type in all cases: functional
Plasmodium falciparum [1] = assay: GSK_TCMDC: Inhibition of Plasmodium falciparum 3D7 in whole red blood cells, using parasite LDH activity as an index of growth. Test compounds present at 2uM
Plasmodium falciparum [2] = assay: GSK_TCMDC: Inhibition of Plasmodium falciparum Dd2 in whole red blood cells, using parasite LDH activity as an index of growth. Test compounds present at 2uM
HepG2 = assay: GSK_TCMDC: Percent inhibition of human HepG2 cell line. Test compounds present at 10uM.

Compound | Inhibition (Plasmodium falciparum [1]) | Inhibition (Plasmodium falciparum [2]) | Inhibition (HepG2)
Cc1cnc(C(=O)Nc2cccc(-c3cccc(-c4nc5cccc(C)c5[nH]4)c3)c2)cn1 | 99% | 45% | 15%
CCCCCCn1c(Sc2ccc(C#N)c([N+](=O)[O-])c2)nnc1-c1ccccc1 | 97% | 41% | 23%
COc1ccc(C(=O)CCC(=O)N(Cc2ccc(-c3ccc(CNCc4cccnc4)cn3)cc2)C2CCN(Cc3ccccc3)CC2)cc1F.O=C(O)C(F)(F)F | 94% | 26% | 30%
CCN(CC)CCN(Cc1ccc(-c2ccc(Cl)cc2)cc1)C(=O)Cn1c(CCc2cccc(F)c2F)nc(=O)c2ccccc21.O=C(O)C(O)C(O)C(=O)O | 100% | 75% | 45%
CN1CCN(c2ccc(-c3nc4ccc(OCc5cc(Cl)cc(Cl)c5)c(C(N)=O)c4[nH]3)cc2)CC1 | 100% | 85% | 45%
O=C(Nc1cc(C(F)(F)F)ccc1N1CCOCC1)C(Cl)(Cl)Cl | 100% | 100% | 0%
COc1ccc(CCN(C)CCOc2ccc(NC(=O)c3ccc([N+](=O)[O-])c4c(=O)c5ccccc5[nH]c34)cc2)cc1OC | 91% | 25% | 38%
CC(Oc1ccc(Cl)cc1)C(=O)N(C)C1CCN(CCCCCNC(=O)/C=C/c2ccc(Cl)c(Cl)c2)CC1 (stereo unspecified) | 85% | 10% | 61%
O=C(COc1ccccc1Cl)N1CCc2cc3nccc(N4CCN5CCC[C@H]5C4)c3cc21 | 91% | 99% | 4%
COc1ccc2nccc([C@@H](O)CN3CCC(NC(=O)/C=C/c4cc(F)cc(Br)c4)CC3)c2c1 | 95% | 50% | 24%
CCC(O)c1ccc(Br)cc1NC(=O)c1cccc(Cl)c1 (stereo unspecified) | 80% | 52% | 0%
Cl.O=S(=O)(c1ccc(OCc2ccc(Cl)cc2)cc1)c1cc2c(cc1O)CCN(C1CCC1)CC2 | 99% | 63% | 11%
COc1ccc2[nH]c(/C=C/c3cccc4ccc(C)nc34)nc2c1 | 98% | 77% | 25%
COc1ccc2nccc(CCN3CC(O)C(CNCc4ccc5c(n4)NC(=O)CS5)C3)c2n1.Cl (stereo unspecified) | 86% | 26% | 4%
O=C(/C=C/c1ccc(Cl)c(Cl)c1)NCCCCCCN1CCCN(C(=O)Nc2cccc(C(F)(F)F)c2)CC1 | 95% | 0% | 25%
O=C(Nc1cc(Cl)cc(Cl)c1)c1cc(Cl)c(=O)n(Cc2cccc(Cl)c2)c1 | 100% | 62% | 8%
COc1ccc2nccc([C@@H](O)CN3CCC(NC(=O)Cn4nc(-c5ccc(C(F)(F)F)cc5)ccc4=O)CC3)c2c1 | 100% | 90% | 12%
Cc1nc(-c2nc(NCCc3cnccn3)ncc2-c2ccsc2)sc1C | 98% | 40% | 0%
CC(=O)OC[C@H]1O[C@@H](C#Cc2ccccc2)[C@H](OC(C)=O)[C@@H](OC(C)=O)[C@@H]1OC(C)=O | 95% | 90% | 5%
Cc1nc2ccccc2c(=O)n1/N=C/c1ccccc1[N+](=O)[O-] | 94% | 26% | 0%
COc1ccc(CC(=O)Nc2ccc(Nc3nc(C)cc(N(C)C)n3)cc2)cc1 | 97% | 31% | 17%
CCCCCCNC(=O)C(N)CCCC(N)C(=O)NCCCCCC.Cc1ccc(S(=O)(=O)O)cc1 (stereo unspecified) | 99% | 0% | 0%
Cc1cccc2nc(-c3cccc(-c4ccc(NC(=O)CCc5c[nH]cn5)cc4)c3)[nH]c12 | 100% | 92% | 3%
CCCCCCOc1ccc(C(=O)NCCCC2CCCN(CCCCCNC(=O)C=Cc3ccc(Cl)c(Cl)c3)C2)cc1 (stereo unspecified) | 96% | 12% | 20%
CC1CCCN1Cc1ccc(-c2ccc3c(=O)cc(CCc4cccc(F)c4F)n(CC(=O)N(C)Cc4ccc(-c5ccc(C(F)(F)F)cc5)cc4)c3n2)cc1.O=C(O)C(O)C(O)C(=O)O (stereo unspecified) | 100% | 91% | 0%
FC(F)(F)c1cccc(Nc2nc3ccccc3nc2Nc2cccc(C(F)(F)F)c2)c1 | 100% | 100% | 45%
CCCn1cc2c(ccc3nc(N)nc(N)c32)n1 | 95% | 0% | 65%
